Source: PubChem BioAssay (Tox21)
Results filed as inconclusive are left out. The source made the active and inactive calls. Unless noted, calls come from the whole dose curve; as a rule, active = well fitted curve in the direction sought with a large enough effect in the repeat runs; inconclusive = weak or mixed curves; inactive = no such curve, though single readings can be large; an effect the other way counts as inactive or inconclusive.

Key:
[1] = qHTS assay to identify small molecule agonists of the hypoxia (HIF-1) signaling pathway - cell viability counter screen (AID 1224844; calls by dose curve; note: nearly all actives have a fitted effect of over 50% in size)
Procedure, shortened: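 Multiplexed with the HRE beta-lactamase assay, this viability read used CellTiter-Glo luminescence (30 min, RT) on HRE-bla ME-180 cells treated 17 hrs with compounds in 0.5% dialyzed FBS medium.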

[2] = qHTS assay to identify small molecule agonists of H2AX (AID 1224845; active = well fitted activation curve with a large enough effect in the signal ratio in the repeat runs, not every such curve was filed as active; the % refers to the signal ratio)
Procedure, shortened: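 Wild-type CHO-K1 cells, plated overnight, exposed 3hr at 37C to 15 concentrations (0.76% DMSO final). Lysed, then HTRF anti-pH2AX (S139) cryptate and anti-H2AX-d2 antibodies, 24 hr room temperature; 665/620 nm emission read.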

[3] = qHTS assay to identify small molecule agonists of the hypoxia (HIF-1) signaling pathway (AID 1224846; active = well fitted activation curve with a large enough effect in the signal ratio in the repeat runs, not every such curve was filed as active; the % refers to the signal ratio)
Procedure, shortened: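 Hypoxia-pathway activation was scored as increased beta-lactamase from an HRE-controlled reporter in ME-180 cells; plated at 2,000 cells per well with 0.5% dialyzed FBS, they were exposed 17 hrs to compounds and then given CCF4-AM.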

[4] = qHTS assay to identify small molecule agonists of H2AX - cell viability counter screen (AID 1224847; calls by dose curve; note: top concentration of the series differs between compounds; nearly all actives have a fitted effect of over 30% in size)
Procedure, shortened: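 CHO-K1 wt, 1000 cells/well, o/n 37C; cpds 15 conc, 3 h 37C, 0.76% DMSO; CellTiter-Glo, 30 min RT, luminescence.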

[5] = qHTS assay to identify small molecule antagonists of the estrogen related receptor (ERR) signaling pathway from Tox21 library (AID 1224848); note: nearly all actives have a fitted effect of over 50% in size
Procedure, shortened: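 ERR reporter cell line (from NTP) seeded 2,000 cells/well, rested 6 h at 37 C/5% CO2, then pin-dosed with compounds in DMSO. After 18 h at 37 C, ONE-Glo added; luminescence read after 30 min at room temperature.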

[6] = qHTS assay to identify small molecule agonists of the estrogen related receptor (ERR) signaling pathway from Tox21 library (AID 1224849; calls by dose curve; note: nearly all actives have a fitted effect of over 15% in size); conditions: ERR reporter cell line, ONE-Glo luciferase, 18 h; at 92.4 µM (top of the series) unless noted
Procedure, shortened: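 Six hours post-seeding at 37 C/5% CO2, ERR cells receive DMSO-solubilised compounds; after 18 h at 37 C, ONE-Glo reagent is applied and luminescence recorded.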

[7] = qHTS RealTime-Glo MT Cell Viability Assay in HepG2 cells - 24 hour (AID 1224867); note: nearly all actives have a fitted effect of over 50% in size
Procedure, shortened: (§1)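 HepG2 suspension premixed with RealTime-Glo reagents is plated at 600 cells per well and left 5 h at 37 C/5% CO2. Compounds in DMSO then go in, and bioluminescence reflecting viable cell number is recorded over 40 h.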

[8] = qHTS RealTime-Glo MT Cell Viability Assay in HEK293 cells - 32 hour (AID 1224868); note: top concentration of the series differs between compounds; nearly all actives have a fitted effect of over 50% in size
Procedure, shortened: (§2)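 Reads taken at 0, 8, 16, 24, 32 and 40 h from the same wells. HEK293 cells (600/well) carried RealTime-Glo reagents from seeding, with compound added after a 5 h settle at 37 C.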

[9] = A CellTox Green Cytotoxicity Assay to monitor cytotoxicity in HEK293 cells - 0 hour (AID 1224869); note: nearly all actives have a fitted effect of over 50% in size
Procedure, shortened: (§3)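 Seeding of HEK293 cells together with cytotoxicity dye preceded a 5 h incubation at 37 C/5% CO2. Test compounds in DMSO were then added and fluorescence monitored across 40 h.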

[10] = qHTS RealTime-Glo MT Cell Viability Assay in HepG2 cells - 40 hour (AID 1224870); note: nearly all actives have a fitted effect of over 50% in size
Procedure, shortened: (§4)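 HepG2 cells (600/well) mixed with RealTime-Glo MT reagent, settled 5 h at 37 C/5% CO2 before compound addition. Nonlytic NanoLuc luminescence from viable-cell prosubstrate reduction read repeatedly during 40 h treatment at 37 C.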

[11] = A CellTox Green Cytotoxicity Assay to monitor cytotoxicity in HEK293 cells - 40 hour (AID 1224871); note: nearly all actives have a fitted effect of over 45% in size
Procedure, shortened: as §3

[12] = qHTS RealTime-Glo MT Cell Viability Assay in HepG2 cells - 8 hour (AID 1224873); note: nearly all actives have a fitted effect of over 55% in size
Procedure, shortened: as §4

[13] = qHTS RealTime-Glo MT Cell Viability Assay in HEK293 cells - 40 hour (AID 1224874); conditions: RealTime-Glo luminescence; max response: hits give low values; note: nearly all actives have a fitted effect of over 50% in size
Procedure, shortened: (§5)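 Tox21 screen in HEK293 using RealTime-Glo MT chemistry, with cells and reagent co-dispensed. Luminescence proportional to viable cell number was captured at intervals during 40 h compound exposure at 37 C.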

[14] = A CellTox Green Cytotoxicity Assay to monitor cytotoxicity in HEK293 cells - 24 hour (AID 1224875); note: nearly all actives have a fitted effect of over 45% in size
Procedure, shortened: as §3

[15] = qHTS RealTime-Glo MT Cell Viability Assay in HepG2 cells - 32 hour (AID 1224877); note: nearly all actives have a fitted effect of over 55% in size
Procedure, shortened: as §1

[16] = A CellTox Green Cytotoxicity Assay to monitor cytotoxicity in HepG2 cells - 24 hour (AID 1224878); note: nearly all actives have a fitted effect of over 45% in size
Procedure, shortened: (§6)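 Nonlytic assay: viable cells exclude the dye, so fluorescence scales with cell death. HepG2 at 600 cells/well, compounds added after 5 h, signal read across 40 h.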

[17] = A CellTox Green Cytotoxicity Assay to monitor cytotoxicity in HepG2 cells - 40 hour (AID 1224879); note: nearly all actives have a fitted effect of over 40% in size
Procedure, shortened: as §6

[18] = qHTS RealTime-Glo MT Cell Viability Assay in HEK293 cells - 0 hour (AID 1224880); note: top concentration of the series differs between compounds; nearly all actives have a fitted effect of over 45% in size
Procedure, shortened: as §5

[19] = qHTS RealTime-Glo MT Cell Viability Assay in HEK293 cells - 16 hour (AID 1224872)
Procedure, shortened: as §2

[20] = A CellTox Green Cytotoxicity Assay to monitor cytotoxicity in HepG2 cells - 16 hour (AID 1224876); note: nearly all actives have a fitted effect of over 45% in size
Procedure, shortened: as §6
% is set by controls: 0 for no effect and ±100 for the full control effect.

CC(=O)c1sc(C)nc1C
inactive: outcome [1] | outcome [2] | outcome [3] | Potency [4] | Potency [5] | activity change, positive = activation [6] -11% | outcome [7] | Potency [8] | outcome [9] | outcome [10] | Potency [11] | outcome [12] | max response [13] -23.3% | outcome [14] | outcome [15] | outcome [16] | Potency [17] | Potency [18]

Cc1c(I)c(=O)n(-c2ccccc2)n1C
inactive: outcome [1] | outcome [2] | outcome [3] | Potency [4] | Potency [5] | activity change, positive = activation [6] 2.79% [at 42.5 µM] | outcome [7] | Potency [8] | outcome [9] | outcome [10] | Potency [11] | Potency [19] | max response [13] -1.2% | outcome [14] | outcome [20] | outcome [15] | outcome [16] | Potency [17]

CCCCN
inactive: outcome [1] | outcome [2] | outcome [3] | Potency [4] | Potency [5] | activity change, positive = activation [6] 3.11% [at 42.5 µM] | outcome [7] | Potency [8] | outcome [9] | outcome [10] | Potency [11] | Potency [19] | outcome [12] | max response [13] 9.77% | outcome [14] | outcome [20] | outcome [15] | outcome [16] | Potency [17] | Potency [18]

CCCCCCCC/C=C\CCCCCCCC(=O)OCCCC
inactive: activity change, negative = cytotoxicity [1] -10.5% [at 15.8 µM] | activation (H2AX phosphorylation) [2] 4.47% [at 31.6 µM] | activation [3] -1.44% [at 15.8 µM] | activity change, negative = cytotoxicity [4] -0.831% [at 31.6 µM] | activity, negative = inhibition [5] 0.129% [at 19 µM] | activity change, positive = activation [6] 0.0665% [at 19 µM] | activity change, negative = cytotoxicity [7] 2.67% [at 15.8 µM] | cytotoxicity [9] -14.5% [at 15.8 µM] | activity change, negative = cytotoxic [10] 12.2% [at 15.8 µM] | cytotoxicity increase [11] -33.9% [at 15.8 µM] | viability change, negative = cytotoxic [12] -0.413% [at 15.8 µM] | activity change [14] -32.5% [at 15.8 µM] | cytotoxicity increase [20] -7.79% [at 15.8 µM] | activity change, negative = cytotoxic [15] 6.1% [at 15.8 µM] | cytotoxicity [16] -11.8% [at 15.8 µM] | cytotoxicity increase [17] -13.9% [at 15.8 µM]

CCCCCCOC(=O)CC
inactive: outcome [1] | outcome [2] | outcome [3] | Potency [4] | Potency [5] | activity change, positive = activation [6] -0.0388% | outcome [7] | Potency [8] | outcome [9] | outcome [10] | Potency [11] | Potency [19] | outcome [12] | max response [13] 2.45% | outcome [14] | outcome [20] | outcome [15] | outcome [16] | Potency [17] | Potency [18]

O=C(O)c1cc(Cl)cc([N+](=O)[O-])c1Cl
inactive: outcome [1] | outcome [2] | outcome [3] | Potency [4] | Potency [5] | activity change, positive = activation [6] -9.65% | outcome [7] | Potency [8] | outcome [9] | outcome [10] | Potency [11] | Potency [19] | outcome [12] | max response [13] 21% | outcome [20] | outcome [15] | outcome [16] | Potency [17]

C[C@@H](Oc1ccc(CNC(=O)c2cccnc2Oc2ccc3c(c2)OCO3)c(F)c1)C(=O)O
inactive: outcome [1] | outcome [2] | outcome [3] | Potency [4] | Potency [5] | activity change, positive = activation [6] 4.43% | outcome [7] | Potency [8] | outcome [9] | outcome [10] | Potency [11] | outcome [12] | max response [13] 9.55% | outcome [14] | outcome [20] | outcome [15] | outcome [16] | Potency [17] | Potency [18]

CC(C)CCCCOC(=O)c1ccccc1C(=O)OCCCCC(C)C
inactive: outcome [1] | outcome [2] | outcome [3] | Potency [4] | Potency [5] | activity change, positive = activation [6] -6.44% | outcome [7] | Potency [8] | outcome [9] | outcome [10] | Potency [11] | Potency [19] | outcome [12] | max response [13] -1.41% | outcome [14] | outcome [20] | outcome [15] | outcome [16] | Potency [17] | Potency [18]

CC(=O)Nc1ccc(S(=O)(=O)Cl)cc1
inactive: outcome [1] | outcome [2] | outcome [3] | Potency [4] | Potency [5] | activity change, positive = activation [6] -0.863% | outcome [7] | Potency [8] | outcome [9] | outcome [10] | Potency [11] | Potency [19] | outcome [12] | max response [13] -6.18% | outcome [20] | outcome [15] | outcome [16] | Potency [17] | Potency [18]

CNC(=O)[C@H]1O[C@@H](n2cnc3c(NCc4cc(Cl)ccc4OCc4cc(C)no4)ncnc32)[C@H](O)[C@@H]1N
inactive: outcome [1] | outcome [2] | outcome [3] | Potency [4] | Potency [5] | activity change, positive = activation [6] -1.8% | outcome [7] | Potency [8] | outcome [9] | outcome [10] | Potency [11] | Potency [19] | outcome [12] | max response [13] 0.414% | outcome [14] | outcome [20] | outcome [15] | outcome [16] | Potency [17] | Potency [18]

CN(C)c1ccc(C=O)cc1
inactive: outcome [1] | outcome [2] | outcome [3] | Potency [4] | Potency [5] | activity change, positive = activation [6] 0.183% | outcome [7] | Potency [8] | outcome [9] | outcome [10] | Potency [11] | Potency [19] | outcome [12] | max response [13] 14.8% | outcome [14] | outcome [20] | outcome [15] | outcome [16] | Potency [17] | Potency [18]

CC(=C(CCOC(=O)C(C)C)SSC(CCOC(=O)C(C)C)=C(C)N(C=O)Cc1cnc(C)nc1N)N(C=O)Cc1cnc(C)nc1N
inactive: outcome [1] | outcome [2] | outcome [3] | Potency [4] | Potency [5] | activity change, positive = activation [6] 0.537% [at 42.5 µM] | outcome [7] | Potency [8] | outcome [9] | outcome [10] | Potency [11] | Potency [19] | outcome [12] | max response [13] 3.74% | outcome [15] | Potency [18]

CCCCCCCCCCCCCC
inactive: outcome [1] | outcome [2] | outcome [3] | Potency [4] | Potency [5] | activity change, positive = activation [6] 2.93% | outcome [7] | Potency [8] | outcome [9] | outcome [10] | Potency [11] | outcome [12] | max response [13] 3.06% | outcome [14] | outcome [20] | outcome [15] | outcome [16] | Potency [17] | Potency [18]
